According to the supplement of paper PMC6992640:
± gives the standard deviation of the averaged measurements.

What was measured:
Assay in all cases: cell viability (% of vehicle); higher = less cytotoxic
Settings in all cases: 10 µM; 72 h
HCI01 = system: HCI01 (cells of a triple-negative basal-like breast cancer xenograft)
HCI03 = system: HCI03 (cells of an ER-positive luminal breast cancer xenograft)
HCI09 = system: HCI09 (cells of a triple-negative luminal androgen receptor type breast cancer xenograft)
HCI11 = system: HCI11 (cells of an ER-positive luminal breast cancer xenograft)
HCI13 = system: HCI13 (cells of an ER-positive luminal breast cancer xenograft)
HCI16 = system: HCI16 (cells of a triple-negative basal-like breast cancer xenograft)
UCD52 = system: UCD52 (cells of a triple-negative basal-like breast cancer xenograft)
WHIM2 = system: WHIM2 (cells of a triple-negative basal-like breast cancer xenograft)
WHIM30 = system: WHIM30 (cells of a triple-negative basal-like breast cancer xenograft)
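Further: PDX cells carrying CMV promoter-driven luciferase, viability read as total photon flux per second by IVIS imaging following D-luciferin, vehicle control 0.1% DMSO.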

CC(=O)Oc1cc2c(s1)CCN(C(C(=O)C1CC1)c1ccccc1F)C2.Cl (centres undefined) [Prasugrel hydrochloride]
cell viability (HCI01): 140 ± 12
cell viability (HCI03): 137
cell viability (HCI09): 109 ± 14
cell viability (HCI11): 120
cell viability (HCI13): 74.2 ± 5.5
cell viability (HCI16): 149
cell viability (UCD52): 110 ± 20
cell viability (WHIM2): 110.1 ± 0.98
cell viability (WHIM30): 133 ± 10

Nc1nccs1 [Aminothiazole]
cell viability (HCI01): 147 ± 24
cell viability (HCI03): 105
cell viability (HCI09): 101 ± 3.2
cell viability (HCI11): 117
cell viability (HCI13): 98.3 ± 7.8
cell viability (HCI16): 136
cell viability (UCD52): 91.8 ± 5.1
cell viability (WHIM2): 116 ± 5.8
cell viability (WHIM30): 105 ± 18

CCCCNc1ccc(C(=O)OCCN(C)C)cc1.Cl [Tetracaine HCl]
cell viability (HCI01): 130 ± 19
cell viability (HCI03): 134
cell viability (HCI09): 105 ± 25
cell viability (HCI11): 121
cell viability (HCI13): 122 ± 19
cell viability (HCI16): 99
cell viability (UCD52): 90.7 ± 13
cell viability (WHIM2): 92.2 ± 17
cell viability (WHIM30): 103.43 ± 0.084

COC(=O)C1C2CC3c4[nH]c5cc(OC)ccc5c4CCN3CC2CC(OC(=O)c2cc(OC)c(OC)c(OC)c2)C1OC.Cl (centres undefined) [Reserpine hydrochloride]
cell viability (HCI01): 109 ± 8.9
cell viability (HCI03): 114
cell viability (HCI09): 66.7 ± 3.4
cell viability (HCI11): 97.6
cell viability (HCI13): 124 ± 17
cell viability (HCI16): 87.9
cell viability (UCD52): 79.9 ± 1.5
cell viability (WHIM2): 92.6 ± 19
cell viability (WHIM30): 78.4 ± 6.3

Cc1cc(=O)[nH]c(=S)[nH]1 [Methylthiouracil]
cell viability (HCI01): 97.2 ± 29
cell viability (HCI03): 119
cell viability (HCI09): 94.7 ± 16
cell viability (HCI11): 93.8
cell viability (HCI13): 119 ± 2.5
cell viability (HCI16): 115
cell viability (UCD52): 92.7 ± 7.9
cell viability (WHIM2): 80.6 ± 8.1
cell viability (WHIM30): 139 ± 5.5

Cc1cccc(Nc2ccccc2C(=O)O)c1C [Mefenamic Acid]
cell viability (HCI01): 103 ± 23
cell viability (HCI03): 102
cell viability (HCI09): 118 ± 43
cell viability (HCI11): 98.1
cell viability (HCI13): 113 ± 6.7
cell viability (HCI16): 90.9
cell viability (UCD52): 94.4 ± 5.6
cell viability (WHIM2): 109 ± 6
cell viability (WHIM30): 112 ± 1.5

CC(C)NCC(O)c1ccc(NS(C)(=O)=O)cc1.Cl (centres undefined) [Sotalol hydrochloride]
cell viability (HCI01): 102 ± 11
cell viability (HCI03): 150
cell viability (HCI09): 109 ± 2.9
cell viability (HCI11): 111
cell viability (HCI13): 126 ± 18
cell viability (HCI16): 144
cell viability (UCD52): 116 ± 4.6
cell viability (WHIM2): 110 ± 5.1
cell viability (WHIM30): 118 ± 2.6

C=C1CCN(C(C)C(O)(Cn2cncn2)c2ccc(F)cc2F)CC1 (centres undefined) [Efinaconazole]
cell viability (HCI01): 119 ± 22
cell viability (HCI03): 148
cell viability (HCI09): 83.3 ± 19
cell viability (HCI11): 91.5
cell viability (HCI13): 126 ± 8.9
cell viability (HCI16): 165
cell viability (UCD52): 85.4 ± 5.2
cell viability (WHIM2): 95.9 ± 5.9
cell viability (WHIM30): 161 ± 25

CCC1OC(=O)C(C)C(OC2CC(C)(OC)C(O)C(C)O2)C(C)C(OC2OC(C)CC(N(C)C)C2O)C(C)(O)CC(C)C(=NOCOCCOC)C(C)C(O)C1(C)O (centres undefined) [Roxithromycin]
cell viability (HCI01): 138 ± 34
cell viability (HCI03): 147
cell viability (HCI09): 113 ± 25
cell viability (HCI11): 101
cell viability (HCI13): 133 ± 12
cell viability (HCI16): 154
cell viability (UCD52): 103 ± 2.8
cell viability (WHIM2): 103 ± 17
cell viability (WHIM30): 188 ± 29

CCOc1cc(N)c(Cl)cc1C(=O)NCC1CN(Cc2ccc(F)cc2)CCO1.O=C(O)CC(O)(CC(=O)O)C(=O)O (centres undefined) [Mosapride Citrate]
cell viability (HCI01): 138 ± 14
cell viability (HCI03): 110
cell viability (HCI09): 83.1 ± 9.6
cell viability (HCI11): 116
cell viability (HCI13): 103 ± 23
cell viability (HCI16): 118
cell viability (UCD52): 106 ± 2.8
cell viability (WHIM2): 82.6 ± 16
cell viability (WHIM30): 136 ± 5.5

CN(C)C(=O)NC1CCC(CCN2CCN(c3cccc(Cl)c3Cl)CC2)CC1 (centres undefined) [Cariprazine]
cell viability (HCI01): 122 ± 28
cell viability (HCI03): 72.1
cell viability (HCI09): 43.9 ± 2.2
cell viability (HCI11): 67.7
cell viability (HCI13): 53.4 ± 11
cell viability (HCI16): 89.7
cell viability (UCD52): 38.5 ± 6
cell viability (WHIM2): 119 ± 8
cell viability (WHIM30): 118.6 ± 0.35
